Test results from PubChem BioAssay (NCI).
Compounds without any hit were thinned out: in the full panel of roughly 83,000, 20% have a hit.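 Treatment: one concentration, 48 hours, 96-well format. Scoring: percent growth, with anything below 10 considered active.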 Calls of active or inactive are those of the source.

Experiments:
Experiment in all cases: NCI-60 one-dose screen, 48 h (100 = growth as untreated, 0 = no growth, -100 = all killed)
Settings in all cases: 10 µM unless noted
DU-145 prostate = test system: DU-145 prostate
K-562 leukemia = test system: K-562 leukemia
MALME-3M melanoma = test system: MALME-3M melanoma
MDA-MB-231 breast = test system: MDA-MB-231 breast
RXF 393 renal = test system: RXF 393 renal
SF-268 CNS = test system: SF-268 CNS
SF-295 CNS = test system: SF-295 CNS
SF-539 CNS = test system: SF-539 CNS
UACC-257 melanoma = test system: UACC-257 melanoma
M14 melanoma = test system: M14 melanoma

Measured: growth

O=C(Cc1ccccc1)NNc1nc(Cl)nc(N2CCN(C(c3ccccc3)c3ccccc3)CC2)n1
active: K-562 leukemia 9.78%
inactive: DU-145 prostate 110% | MALME-3M melanoma 99.6% | MDA-MB-231 breast 84.4% | RXF 393 renal 85.8% | SF-268 CNS 100% | SF-295 CNS 98.6% | SF-539 CNS 102% | UACC-257 melanoma 90.6% | M14 melanoma 81.6%

C[C@H]1[C@H](C)CC[C@]2(C(=O)NCC#CCN3CCN(C)CC3)CC[C@]3(C)C(=CC[C@@H]4[C@@]5(C)Cc6c([nH]c7ccccc67)C(C)(C)[C@@H]5CC[C@]43C)[C@H]12
inactive: DU-145 prostate 73.1% | MALME-3M melanoma 61.6% | MDA-MB-231 breast 63.8% | RXF 393 renal 84.9% | SF-268 CNS 82.5% | SF-295 CNS 106% | SF-539 CNS 84.8% | UACC-257 melanoma 97% | M14 melanoma 71.3%
active: K-562 leukemia 1.37%

Nc1nc(Nc2ccccc2SSc2ccccc2Nc2nc(N)nc(-c3cccs3)n2)nc(-c2ccsc2)n1
inactive: DU-145 prostate 95.1% | K-562 leukemia 80.9% | MALME-3M melanoma 106% | MDA-MB-231 breast 75.8% | RXF 393 renal 109% | SF-268 CNS 79.6% | SF-539 CNS 105% | UACC-257 melanoma 101% | M14 melanoma 96.5%
active: SF-295 CNS -53.4%

C=C1C(=O)O[C@H]2[C@H]1CC/C(CNC(=O)CCc1ccc(OC)cc1)=C\CC[C@@]1(C)O[C@@H]21
inactive: DU-145 prostate 24.2% | K-562 leukemia 19.4% | MALME-3M melanoma 69.2% | MDA-MB-231 breast 65.8% | RXF 393 renal 44.6% | SF-268 CNS 79.5% | SF-295 CNS 91.9% | SF-539 CNS 31.1% | UACC-257 melanoma 53.1% | M14 melanoma 42.5%

CCOC(=O)c1cc(C(=O)c2ccc(Br)cc2)n2ccc(/C=C/c3cc[n+](CC(=O)c4ccc(OC)cc4)cc3)cc12
inactive: DU-145 prostate 87% | MALME-3M melanoma 97.9% | MDA-MB-231 breast 71.6% | RXF 393 renal 94.4% | SF-268 CNS 110% | SF-295 CNS 103% | SF-539 CNS 102% | UACC-257 melanoma 100% | M14 melanoma 95.9%
active: K-562 leukemia 3.23%

C=CC(=O)N[C@@H](/C=C/C(=O)OCC)Cc1ccc(-c2cc(Cl)cc(Cl)c2)cc1
active: K-562 leukemia 8.57% | MALME-3M melanoma 4.14% | MDA-MB-231 breast 9.36% | RXF 393 renal -10.1% | UACC-257 melanoma -2.68%
inactive: DU-145 prostate 16.9% | SF-268 CNS 32.1% | SF-295 CNS 21.8% | SF-539 CNS 56.8% | M14 melanoma 24.7%

NC(=NCCCOc1ccc(F)cc1)Nc1ccc(I)cc1
inactive: DU-145 prostate 63.1% | K-562 leukemia 27.3% | MALME-3M melanoma 74.6% | MDA-MB-231 breast 51.9% | RXF 393 renal 94% | SF-268 CNS 67.7% | SF-295 CNS 80.8% | SF-539 CNS 78.8% | UACC-257 melanoma 55.8% | M14 melanoma 59.6%

COc1ccc(C/C(=C(\C)c2ccc(OCCN3CCCC3)cc2)c2ccc(OCCN3CCCC3)cc2)cc1
active: K-562 leukemia -64.1% | M14 melanoma -64.8%
inactive: DU-145 prostate 70% | MALME-3M melanoma 47.1% | MDA-MB-231 breast 17.8% | RXF 393 renal 55.7% | SF-268 CNS 69.9% | SF-295 CNS 34.2% | SF-539 CNS 29.9% | UACC-257 melanoma 63.9%

CCCCCC(=O)Oc1ccc(/C(=C(/C)Cc2ccc(OC)cc2)c2ccc(OCCCN(C)C)cc2)cc1
inactive: DU-145 prostate 90.4% | MALME-3M melanoma 74.9% | MDA-MB-231 breast 66.1% | RXF 393 renal 61.6% | SF-268 CNS 70.1% | SF-295 CNS 32.4% | SF-539 CNS 66.8% | UACC-257 melanoma 75.9% | M14 melanoma 36.3%
active: K-562 leukemia 6.07%

CC(=O)CCC(=O)OCc1cc(=O)c(O)co1
inactive: DU-145 prostate 102% | K-562 leukemia 102% | MALME-3M melanoma 95.5% | MDA-MB-231 breast 110% | RXF 393 renal 113% | SF-268 CNS 97.7% | SF-295 CNS 103% | SF-539 CNS 110% | UACC-257 melanoma 99.7% | M14 melanoma 99.4%

Cc1ccccc1NS(=O)(=O)c1cccc(C(=O)Nc2ccc(Br)cc2)c1
inactive: DU-145 prostate 57.8% [25 µM] | K-562 leukemia 23.1% [25 µM] | MALME-3M melanoma 18% [25 µM] | MDA-MB-231 breast 56% [25 µM] | RXF 393 renal 60.7% [25 µM] | SF-268 CNS 36.5% [25 µM] | SF-295 CNS 19.7% [25 µM] | SF-539 CNS 57.3% [25 µM] | UACC-257 melanoma 27.4% [25 µM] | M14 melanoma 35.5% [25 µM]

NNC(=O)c1ccc(-n2nc(-c3ccccc3)c3ccccc32)cc1
inactive: DU-145 prostate 79.7% | K-562 leukemia 84.1% | MALME-3M melanoma 90.2% | MDA-MB-231 breast 63.9% | RXF 393 renal 61.7% | SF-268 CNS 64% | SF-295 CNS 75.2% | SF-539 CNS 82.8% | UACC-257 melanoma 99.5% | M14 melanoma 77%

O=C(Nc1cccc(C(=O)N2CCc3ccc(Cl)cc32)c1)c1ccco1
inactive: DU-145 prostate 67.8% | K-562 leukemia 13.9% | MALME-3M melanoma 40.9% | MDA-MB-231 breast 44.9% | RXF 393 renal 39.9% | SF-268 CNS 55.9% | SF-295 CNS 30.8% | SF-539 CNS 26.8% | UACC-257 melanoma 52.2% | M14 melanoma 18.2%

COc1ccc(/C=C2\Oc3cc(OCCCN4CCCCC4)ccc3C2=O)cc1OC
active: K-562 leukemia -22.8%
inactive: DU-145 prostate 95.9% | MALME-3M melanoma 104% | MDA-MB-231 breast 78.6% | RXF 393 renal 74.4% | SF-268 CNS 86.5% | SF-295 CNS 102% | SF-539 CNS 91.5% | UACC-257 melanoma 102% | M14 melanoma 98.7%

CN1CCN(C(=O)[C@]23CCC(C)(C)C[C@H]2C2=CC[C@@H]4[C@@]5(C)C/C(=C/c6cccnc6)C(=O)C(C)(C)[C@@H]5CC[C@@]4(C)[C@]2(C)CC3)CC1
inactive: DU-145 prostate 71.6% | K-562 leukemia 10.9% | MALME-3M melanoma 63.4% | MDA-MB-231 breast 59.8% | RXF 393 renal 64.9% | SF-268 CNS 68.3% | SF-295 CNS 74% | SF-539 CNS 80% | UACC-257 melanoma 43.7% | M14 melanoma 57.5%

O=C(/C=C/c1ccc[nH]1)c1ccc(-n2ccc(C(F)(F)F)n2)c(F)c1
inactive: DU-145 prostate 99.8% | K-562 leukemia 77.4% | MALME-3M melanoma 84.6% | MDA-MB-231 breast 87.1% | RXF 393 renal 91.1% | SF-268 CNS 93.6% | SF-295 CNS 90.2% | SF-539 CNS 69.7% | UACC-257 melanoma 99.7% | M14 melanoma 94.3%

COc1cc2nc(-c3ccc(Cl)cc3)cc(OCCCN3CCCC3)c2cc1OC
active: SF-295 CNS -17% | M14 melanoma -29.7%
inactive: DU-145 prostate 41.7% | K-562 leukemia 21.1% | MALME-3M melanoma 50% | MDA-MB-231 breast 21.5% | RXF 393 renal 42.8% | SF-268 CNS 54.5% | SF-539 CNS 42.6% | UACC-257 melanoma 31.7%

COc1cccc(-c2ccc3c(c2)NC(=O)/C3=C\c2ccc[nH]2)c1
inactive: DU-145 prostate 65.7% | K-562 leukemia 12.4% | MALME-3M melanoma 51.9% | MDA-MB-231 breast 53.4% | RXF 393 renal 32.2% | SF-268 CNS 80.8% | SF-295 CNS 61.8% | SF-539 CNS 45.4% | UACC-257 melanoma 77% | M14 melanoma 39.2%

CC1(C)CC[C@]23CC[C@]4(C)[C@H](CC[C@@H]5[C@@]6(C)CCCNC(C)(C)[C@@H]6CC[C@]54C)[C@H]2[C@H]1OC3
inactive: SF-268 CNS 38.2% | SF-539 CNS 38.7% | UACC-257 melanoma 45.1%
active: DU-145 prostate -8.9% | K-562 leukemia -39.7% | MALME-3M melanoma -63.4% | MDA-MB-231 breast -62.8% | RXF 393 renal -65.3% | SF-295 CNS -65% | M14 melanoma -77.2%

COC(=O)N[C@H]1CCc2c(Cl)c(OC)c(OC)c(OC)c2-c2ccc(SC)c(=O)cc21
active: DU-145 prostate -11.1% | K-562 leukemia 7.05% | MDA-MB-231 breast -2.11% | SF-539 CNS -0.571% | M14 melanoma 0.0864%
inactive: MALME-3M melanoma 36.8% | RXF 393 renal 20.3% | SF-268 CNS 20.2% | SF-295 CNS 12% | UACC-257 melanoma 68.3%

CC(C)(C)c1ccc(NS(=O)(=O)c2ccc3nc(NC(=O)c4cnccn4)[nH]c3c2)cc1
inactive: DU-145 prostate 34.3% | K-562 leukemia 15.7% | MALME-3M melanoma 31.9% | MDA-MB-231 breast 50.5% | RXF 393 renal 13.5% | SF-268 CNS 37.7% | SF-295 CNS 35% | UACC-257 melanoma 46.7% | M14 melanoma 35.1%
active: SF-539 CNS -0.716%

O=C(CCN1CCCC1)Nc1ccc2c(NCc3ccccc3)c3ccccc3nc2c1
active: DU-145 prostate -25% | K-562 leukemia -14.3% | MALME-3M melanoma -18.5% | MDA-MB-231 breast -14.9% | RXF 393 renal -16% | SF-268 CNS -2.23% | SF-539 CNS 5.91% | UACC-257 melanoma 1.08% | M14 melanoma 7.61%
inactive: SF-295 CNS 15.5%

CCOC(=O)/C(C#N)=C1/NNC(=Nc2cccnc2)S1
inactive: DU-145 prostate 105% | K-562 leukemia 99.8% | MALME-3M melanoma 105% | MDA-MB-231 breast 98.8% | RXF 393 renal 110% | SF-268 CNS 100% | SF-295 CNS 98.9% | SF-539 CNS 102% | UACC-257 melanoma 78.3% | M14 melanoma 95.9%
